Data taken from PubChem BioAssay (NCATS).
Inconclusive results are not listed. Entries that show only a call come without a potency. Activity calls are given as the source filed them. Calls come from the whole dose curve; as a rule, active = well fitted inhibition curve with a large enough effect; inconclusive = small, poorly fitted or top-dose-only effect; inactive = flat fitted curve, though single readings scatter.

These compounds were tested on CRL-7250 (assay: qHTS assay to identify novel small-molecules to repurpose for Merkel cell carcinoma treatment (AID 1296009; note: nearly all actives have a fitted effect of over 60% in size)). Conditions: MCC and control cell lines, CellTiter-Glo viability, 72 h; series mostly up to 92 µM.
In short: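 72 hr, 37 degree celsius; NPC 8-pt / MIPE 11-pt dose response; compound pinned in DMSO; CellTiter-Glo, 10 min RT, luminescence; normalized to no-cell and DMSO controls.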

SMILES | Potency
COc1ccc(/C=C/C(=O)O[C@@H]2[C@@H](OC(C)=O)[C@@H](OC(C)=O)[C@H](O[C@H]3[C@@H]4C=CO[C@@H](O[C@@H]5O[C@H](CO)[C@@H](O)[C@H](O)[C@H]5O)[C@@H]4[C@@]4(CO)O[C@@H]34)O[C@H]2C)cc1 | inactive
COc1ccccc1CN[C@H]1CCCN[C@H]1c1ccccc1 | inactive
Cc1c(C)c(NCC(=O)N(C)C2CCN(Cc3ccc(C(N)=O)cc3)CC2)c(C)c(C)c1N | inactive
CC1(O)CCC2C(C(=O)O)=COC(OC3OC(CO)C(O)C(O)C3OC(=O)/C=C/c3ccc(O)cc3)C21 (stereo not given) | inactive
C=C1C(=O)OC2/C=C(\C)CC/C=C(\C(=O)O)CC/C=C(\C)CCC12 (stereo not given) | inactive
C=C1CC[C@@H]2[C@@](C)(CO[C@@H]3O[C@H](CO)[C@@H](O)[C@H](O)[C@H]3O)[C@H](O)CC[C@@]2(C)[C@@H]1CC/C(C)=C/CO[C@@H]1O[C@H](CO)[C@@H](O)[C@H](O)[C@H]1O | inactive
CC1C(=O)CC2C3C(O)CC(C(=O)O)C12CC3(C)C (stereo not given) | inactive
C[C@@H]1O[C@@H](OC[C@H]2O[C@@H](OCc3ccccc3)[C@H](O)[C@@H](O)[C@@H]2O)[C@H](O)[C@H](O)[C@H]1O | inactive
C/C=C(\C)C(=O)O[C@H]1[C@@H](O[C@]2(COC(=O)CC(C)C)O[C@H](COC(=O)C(C)C)[C@@H](OC(C)=O)[C@@H]2O)O[C@H](COC(C)=O)[C@@H](O)[C@@H]1O | inactive
C=C1C2(CCC(=O)OC2(C)C)CC(OC(=O)/C(C)=C/C)C2(C)C13OC14C(=O)OC(C)(C(=O)C12C(=O)OC4C)C3OC(C)=O (stereo not given) | inactive
